Experimental data as given in ChEMBL document CHEMBL3433997, “St. Jude Leishmania screening dataset” (2016).

What was measured:
Type in all cases: functional
[1] = target: Solute carrier family 2, facilitated glucose transporter member 1 (Homo sapiens) (UniProt P11166); assay: ST_JUDE_LEISH: Cytotoxicity at 2uM final concentration against transgenic Leishmania Mexicana promastigotes LmGLUT1 that are glucose transport deficient and complemented with the human glucose transporter GLUT1. Activity is measured by DNA content using SYBR green in vitro
Solute carrier family 2, facilitated glucose transporter member 1 (Homo sapiens), sequence (P11166 whole entry): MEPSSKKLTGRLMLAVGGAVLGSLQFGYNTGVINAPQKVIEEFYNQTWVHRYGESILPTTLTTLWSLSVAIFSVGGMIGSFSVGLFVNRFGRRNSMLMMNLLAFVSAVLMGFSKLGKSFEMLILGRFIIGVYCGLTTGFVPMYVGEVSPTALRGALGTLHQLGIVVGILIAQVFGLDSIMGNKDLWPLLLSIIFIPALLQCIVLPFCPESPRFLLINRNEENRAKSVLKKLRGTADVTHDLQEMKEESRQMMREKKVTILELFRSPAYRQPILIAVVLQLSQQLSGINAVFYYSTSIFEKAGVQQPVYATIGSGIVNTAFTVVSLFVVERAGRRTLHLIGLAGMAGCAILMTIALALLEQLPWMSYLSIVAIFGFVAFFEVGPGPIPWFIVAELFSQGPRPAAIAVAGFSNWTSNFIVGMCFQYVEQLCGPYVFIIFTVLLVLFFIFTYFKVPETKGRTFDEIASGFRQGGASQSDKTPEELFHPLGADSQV

[2] = target: Hexose transporter 1 (Plasmodium falciparum) (UniProt O97467); assay: ST_JUDE_LEISH: Cytotoxicity at 2uM final concentration against transgenic Leishmania Mexicana promastigotes LmPfHT that are glucose transport deficient and complemented with the Plasmodium falciparum hexose transporter. Activity is measured by DNA content using SYBR green in vitro
[3] = target: Glucose transporter (Leishmania mexicana) (UniProt O61059); assay: ST_JUDE_LEISH: Cytotoxicity at 2uM final concentration against transgenic Leishmania Mexicana promastigotes LmGT2 that are glucose transport deficient and complemented with the L. Mexicana glucose transporter 2. Activity is measured by DNA content using SYBR green in vitro

SMILES	inhibition [1] [%]	inhibition [2] [%]	inhibition [3] [%]
Cc1cc(N[C@@H](CC(C)C)C(=O)NC2CCCC2)nc(NCCc2ccc(F)cc2)n1	3.05	1.34	0.03
Cc1nn(-c2ccccc2)c2sc(C(=O)N(CCCN(C)C)c3nc(-c4ccccc4)cs3)cc12	1.15	3.31	0.07
CCOc1cc(C(=O)Nc2ccc3nc(N4CCCCC4)cc(C)c3c2)cc(OCC)c1OCC	4.92	4.24	3.07
CC(C)CNCc1ccc(-c2ccc(CN(C(=O)NCCc3ccccc3)C3CCN(Cc4ccccc4)CC3)cc2)cc1	71.6	53.7	47.2
COc1cc2ncnc(Nc3ccc(OCc4ccccc4)c(OCc4ccccc4)c3)c2cc1OC	4.65	5.44	2.69
CCN1CCCC(CNC(=O)/C(=C/C=C/c2cc3cc(Cl)c(Cl)cc3[nH]2)OC)C1 (stereo not given)	-0.41	1.17	1.2
CO/C(=C\C=C\c1cc2cc(Cl)c(Cl)cc2[nH]1)C(=O)NCCCN1CCN(C2CCCCC2)CC1	8.66	5.7	2.31
COc1ccc(Cl)cc1N1CCN(CCCNC(=O)c2ccc(-c3nc4c(C)cccc4[nH]3)s2)CC1	1.19	-0.51	-1.08
CC(C)CCN1CCC(Oc2ccc(NC(=O)c3ccccc3)cc2Cl)CC1	1.25	3.09	2.86
COc1cccc(CNC[C@@H](O)[C@H](Cc2ccccc2)NC(=O)c2cc(C3CCCC3)cc(N3CCCCS3(=O)=O)c2)c1	0.71	1.78	0.92
COc1ccc2ccccc2c1CCCCN1CCN(CC(c2ccc(F)cc2)N2CCC2)CC1 (stereo not given)	4.25	3.64	3.18
NC1CCN(c2nc(NCCCc3ccc(O)cc3)nc(NCc3cccc4ccccc34)n2)CC1	0.21	-3.11	2.63
CCCc1cc(NCC)nc(Nc2ccc(F)cc2)n1	15.6	6.64	3.2
OCC1CCCCN1Cc1cccc(-c2cccc(-c3nc4ccccc4[nH]3)c2)c1 (stereo not given)	6.6	4.14	4.46
COc1ccc2nc3cc(Cl)ccc3c(NCCCCCCNc3c4ccc(Cl)cc4nc4ccc(OC)cc34)c2c1	10.3	11.2	9.4
O=C(NC1CCCCC1)c1ccc(O)c(-c2cccc(C(F)(F)F)c2)c1	2.06	2	1.27
Cc1cccc(-c2ccc(NC(=O)C3CCN(Cc4cccc(O)c4)CC3)cc2)c1	0.07	1.99	-0.58
CCOc1ccc2c(c1)N(C(=O)C=Cc1ccccc1)C(C)(C)c1ssc(=S)c1-2	0.5	0.43	0.85

SMILES	inhibition [1] [%]	inhibition [2] [%]	inhibition [3] [%]
COc1ccccc1CCNc1nc(C)cc(NCCC(=O)Nc2ccccc2)n1	1.82	2.34	1.43
CCc1ccc(C2=Nn3c(nnc3-c3cccs3)SC2)cc1	2.35	1.1	-0.08
COc1ccc(CNC2Cc3ccccc3C2)cc1-c1ccc(S(=O)(=O)NCCN2CCCC2)c(F)c1	28.3	14	6.14
FC(F)(F)c1ccc2[nH]c(-c3cccc(-c4ccc(CNCCN5CCNCC5)cc4)c3)nc2c1	2.75	2.47	1.97
O=C(Cc1ccc(-n2cnnn2)cc1)N(Cc1cncn1Cc1cccc(C(F)(F)F)c1)CC1CC1	-1.26	-1.38	1.66
CCCNCc1ccc(-c2ccc(CN(CCOC)C(=O)CCC(=O)c3ccc(OC)c(F)c3)cc2)nc1	0.12	3.36	1.5
CC(C)C[C@@H](NC(=O)NC1CCC(CCN2C3CCC2CC(OC(=O)C(CO)c2ccccc2)C3)CC1)C(O)(c1ccccc1)c1ccccc1 (stereo not given in full)	3.28	2.19	0.94
CC[C@H](C)CNC(=O)c1cncc(-c2ccc(CNC3CCCC3)cc2)c1	2.12	1.43	1.7
Cc1cccc2nc(-c3cccc(-c4cccc(CNCc5cnn(-c6ccccc6)n5)c4)c3)[nH]c12	0.8	1.43	2.51
O=C(Nc1ccc(C(=O)OCC(c2ccccc2)c2ccccc2)cc1)N[C@@H](Cc1ccc(O)cc1)C(=O)NC1CCN(Cc2ccc(O)cc2)C1 (stereo not given in full)	-0.47	-1.74	-3.39
COc1ccc(COc2c(OC)cc(Cc3cnc(N)nc3N)cc2OC)cc1	5.65	5.76	6.57
c1ccc(CN2CCC(NCc3ccccc3-c3ccc(CNCc4ccc5c(c4)OCO5)cc3)CC2)cc1	11.8	10.4	9.54
N#Cc1ccc(CN2CCC(Oc3ccc(NC(=O)c4cccs4)cc3Cl)C2)cc1 (stereo not given)	-0.24	3.89	-0.2
COc1ccc2nccc([C@@H](O)CN3CCC(NCc4cc5cccc(O)c5c(=O)[nH]4)CC3)c2c1	13.7	31.5	1.42
O=C(/C=C/c1ccccc1)N1CCOC(CCN2CCC(c3ccccc3)CC2)(c2ccc(Cl)c(Cl)c2)C1 (stereo not given)	13.3	7.51	7.43
CC1(C)CN(CCC2CCC(NC(=O)/C=C/c3ccccc3F)CC2)Cc2ccc(C#N)cc21 (stereo not given)	3.59	1	1.48
COc1cc(OC)c(OC)cc1C=NN=c1cc(C)[nH]c2ccccc12	1.25	1.67	-1.17
